# An excerpt weighted towards active compounds, which were near 6% of everything screened.
# D1 antag = Antagonist of Human D 1 Dopamine Receptor: qHTS | 360,000 compounds, 3.2% hits | AID 504652, 2011 | HEK293 TREx D1 cells, calcium flux, dopamine EC80; hits give low values | activity change, negative = inhibition, % at 10 µM; in the data active = activity change below about -30%
#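 Allosteric or orthosteric antagonism assessed as attenuation of the calcium response to EC80 dopamine, added 180 s after compound, in induced HEK293 Trex D1 cells loaded with no-wash calcium dye.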
# D1 potentiator = Potentiators of Human D1 Dopamine Receptor: qHTS. HEK293 TREx D1 cells, calcium flux, dopamine EC20 potentiation. AID 504651, 2011. potentiation, % at 10 µM. 360,000 compounds, 0.036% hits. D(1A) dopamine receptor (Homo sapiens), P21728; in the data active = potentiation above about 30%
# DRD3 antagonist = qHTS of D3 Dopamine Receptor Antagonist: qHTS; D(3) dopamine receptor (Homo sapiens), P35462; D3R cells, DiscoveRx beta-arrestin luminescence, antagonist mode; hits give low values; max response, negative = inhibition, %; 360,000 compounds, 2.5% hits; in the data active = max response below about -50%
# Target sequence (P35462 whole entry, looked up): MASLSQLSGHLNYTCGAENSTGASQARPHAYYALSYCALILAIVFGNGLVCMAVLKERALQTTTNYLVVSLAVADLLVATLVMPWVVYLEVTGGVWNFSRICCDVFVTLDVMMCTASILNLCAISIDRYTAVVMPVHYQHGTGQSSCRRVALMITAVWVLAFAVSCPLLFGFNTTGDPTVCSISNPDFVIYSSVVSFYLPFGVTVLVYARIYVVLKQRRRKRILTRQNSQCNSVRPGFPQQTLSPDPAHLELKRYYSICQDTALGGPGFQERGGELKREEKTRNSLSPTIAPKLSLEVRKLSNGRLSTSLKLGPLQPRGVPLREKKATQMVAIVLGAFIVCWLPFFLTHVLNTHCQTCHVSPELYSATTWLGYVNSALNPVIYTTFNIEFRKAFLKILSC
#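 Cells expressing the human receptor were seeded at 1500 cells/well, incubated overnight at 37 degrees C in 5% CO2, then exposed to library compounds with dopamine controls for 90 minutes at 37 degrees C before luminescent detection.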
# D1 agonist = Allosteric Agonists of the Human D1 Dopamine Receptor: qHTS; HEK293 T-REx D1 cells, calcium flux, agonist mode; activation, % at 2 µM; 360,000 compounds, 1% hits; in the data active = activation above about 30%
#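 Agonism was scored from calcium flux recorded over 180 s (1 read/s) after pintool compound addition, following a 10-cycle baseline. Cells were inducible force-coupled HEK293 TREx D1, plated overnight at 30 C and loaded with no-wash calcium dye.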
# DRD3 agonist = qHTS of D3 Dopamine Receptor Agonist: qHTS. D(3) dopamine receptor (Homo sapiens), P35462. D3R DiscoveRx beta-arrestin cells, luminescence, 90 min. max activation, %. 410,000 compounds, 0.58% hits. AID 652048, 2013; in the data active = max activation above about 30%
#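 Agonist mode: compounds and dopamine controls were applied to plated cells for 90 min at 37 degrees C after an overnight attachment at 1500 cells/well. Luminescent read-out followed 30 - 60 minutes at room temperature with DiscoveRx detection reagent.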
# Hits are given with their value; . = inactive; ? = inconclusive; / = not tested or not shown; ! = not active in a repeat.
SMILES,D1 antag,D1 potentiator,DRD3 antagonist,D1 agonist,DRD3 agonist
c1ccc(OCCN2CCN(Cc3nc(-c4ccc5c(c4)OCO5)no3)CC2)cc1,.,.,?,.,72.5
COc1ccc(OCCN(C)Cc2ccccc2)cc1,.,.,?,.,.
O=c1c2ccccc2nc(N2CCN(c3cccc(Cl)c3)CC2)n1-c1ccccc1,.,.,/,.,.
CCN(CC)CCNc1ccc(CO)c2oc3cc(Cl)ccc3c(=O)c12,/,/,-56,/,.
CC(=O)Nc1ccc(CC(=O)O)cc1,.,.,.,47,.
N#C/C(=N\Nc1ccc([N+](=O)[O-])cc1)C(=N)N1CCOCC1,.,.,.,.,.
CCCc1cc(N2CCCC(C(=O)Nc3c(OC)cccc3OC)C2)n2ncnc2n1 (configuration not stated),.,.,.,.,30.9
O=C(O)c1ccccc1Sc1ccccc1S(=O)(=O)NC1CCCCC1,.,.,.,.,32
CCN1CCN(c2ccc(S(=O)(=O)N3CCCCC3)cc2NC(=O)COc2cc(C)ccc2Cl)CC1,.,.,.,.,.
CN(CCCCOc1ccc(F)cc1)Cc1ccccc1,.,.,-82.6,.,.
O=c1[nH]c(=O)n([C@H]2C[C@H](O)[C@@H](CO)O2)cc1C(F)(F)F,.,.,.,.,90!
O=C(NCCc1csc(-c2cccnc2)n1)c1ccccc1,-47!,.,.,.,.
CSc1nc(=O)n(-c2ccccc2)c(C)c1C(C)=O,.,.,.,.,33.6
CCCCSc1nc(O)cc(=O)n1CC,.,.,.,38,.
CCCSc1nnc(-c2cnn(-c3ccccc3)c2-n2cccc2)n1C,.,.,.,35.6,.
COCCc1nn2c(=O)cc(COC(=O)c3ccc(C(C)(C)C)cc3)nc2s1,.,.,/,.,.
Cn1cc(S(=O)(=O)N2CCCCC2)cc1C(=O)Nc1cccc(C#N)c1,.,.,/,.,.
O=[N+]([O-])c1ccc(N/N=C2/CCCCC2c2ccccn2)cc1 (configuration not stated),-59,.,.,.,.
OCCCN=c1cc(-c2ccccc2)oc2ccc(Cl)cc12,.,.,.,.,.
COc1ccc(CN2C3CCCC2CC(NC(=O)Nc2ccccc2)C3)cc1 (configuration not stated),.,.,-64,.,.
O=C(Nc1ccc(N2CCN(c3ccc(F)cc3)CC2)c(C(=O)O)c1)c1ccccc1F,.,.,/,.,.
OCC1(CCc2ccccc2)CCCN(CCCc2ccccc2)C1 (configuration not stated),.,.,-70.1,.,.
Cc1cc(N)n(-c2cc(C)c3ccccc3n2)n1,.,.,.,.,.
COc1cc(OC)c(N(C)S(=O)(=O)c2cccc(C(=O)OCC(=O)c3c[nH]c4ccccc34)c2)cc1Cl,.,.,.,.,33
CC(=O)N1N=C(c2ccc(C)cc2)CC1c1ccco1 (configuration not stated),/,.,.,.,.
SMILES,D1 antag,D1 potentiator,DRD3 antagonist,D1 agonist,DRD3 agonist
CC(=O)NCCN=C(C)c1sc2ccccc2c1O,.,.,.,.,.
O=C(CN1C(=O)NC2(CCCC2)C1=O)Nc1cc(Cl)ccc1N1CCCCC1,.,.,.,42,.
COc1cc(C(=O)N/N=C/c2ccc(OC(=O)c3cccc(C)c3)cc2)ccc1O,.,.,.,.,.
O=C(Nc1cccc(C(F)(F)F)c1)n1cc(-c2ccccn2)c(N2CCOCC2)n1,-46.8,.,.,.,.
Cc1nn(-c2ccc(Cl)cc2)c(=O)c2ccccc12,.,.,.,.,.
Cc1ccc(S(=O)(=O)NC(=O)Nc2ccc(C)cn2)cc1,.,.,.,.,.
